For orientation: inhibition means the relative decrease from the control value, in per cent.

Several values for one entry are separate records, joined by “and”; a condition that tells them apart may be missing. Equal entries are not always repeated. Screen size: about 330,000 compounds; about 2,800 (0.85%) were called active. This excerpt belongs to a sample that is enriched for actives. A number with no mark means an inactive call.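 How the source made its calls: active means mean inhibition across replicates of 60% or more, whatever share of single replicates reaches that level; inconclusive means some that reach 60%, reason not given; inactive means mean inhibition across replicates below 60%.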

The assay in a line: MITF transcriptional activity suppression – cell-based, SK-MEL-5, single point, luciferase, primary screen (AID 488899). The settings on record: SK-MEL-5 TRPM1 promoter luciferase, 24 h; at 12.5 µM; active compounds read high.
As for `CCOc1ccc(-c2cc(C)[n+](CCN(CC)CC)c(-c3ccc(OCC)cc3)c2)cc1`, the inhibition was 69.6% (active).

As to `c1ccc(CCN2CCC3(CC2)OCCO3)cc1`, the inhibition was 9.66%.

In the case of `NCCc1c[nH]c2ccc(O)cc12`, the inhibition is 12.6%.

As for `O=c1c2ccccc2nc(/C=C/c2ccc(F)cc2)n1-c1ccccc1O`, the inhibition was -2.83%.

Consider `CCCCCCCCCCCCn1ccc(=N)cc1`, for which the inhibition was 80.1% (active).

For `CN(C)C(=O)NC(O)C(Cl)(Cl)Cl` (stereo not given), the inhibition is 8.39%.

As for `Cc1cccc(NC(=O)N2CC3CC(C2)c2cccc(=O)n2C3)c1` (stereo not given), the inhibition was -3.6%.

With `O=C(c1ccccc1)C(O)(CN1CCCCC1)c1ccccc1` (stereo not given), the inhibition is 3.2%.

With `N#Cc1ccc(Cn2cc(C(=O)c3ccco3)c3ccccc32)cc1`, the inhibition is 12.8%.

For the molecule `Cn1c(O)c(C=Nc2ccc3c(c2)CCC3)c(=O)n(C)c1=O`, the inhibition is -24.2%.

`CC(C)c1c(CN(C)C(C)Cc2ccccc2)n(C)n(-c2ccccc2)c1=O` (stereo not given): the inhibition was 9.81%.

In the case of `COC(=O)C1=C(c2ccc(-c3ccccc3)c(F)c2)C[C@@H]2CC[C@H]1N2C(=O)NCc1ccc(F)cc1`, the inhibition was -8.41%.

Consider `CN(C)C(=O)Oc1cc(OC(=O)N(C)C)cc(C(O)CNC(C)(C)C)c1` (stereo not given), for which the inhibition was -3.47% and -8.18%.

Turning to `CC1CC=CCC12C(=O)NC(=S)NC2=O` (stereo not given), the inhibition was 6.98%.

For the molecule `CCN1c2nc3c(C)cccn3c(=O)c2CC2(C(=O)N(C)C(=O)N(C)C2=O)C1C` (stereo not given), the inhibition is 0.643%.

For `Fc1ccc(C2N3CCCN23)cc1` (stereo not given), the inhibition was 5.89%.

Consider `Cc1ccc(P(=S)(c2ccc(C)o2)N2CCOCC2)o1`, for which the inhibition is -0.096%.

Turning to `COC(=O)C1=C(c2cccc(OCc3ccccc3)c2)C[C@@H]2CC[C@H]1N2C(=O)NCc1ccc(Br)cc1`, the inhibition is -1.21%.

On to `CC1=C2C(=O)C3C(CC=C4CC(OC5OC(O)C(O)C(O)C5CO)CCC43C)C2CCC12OC1CC(C)CNC1C2C` (stereo not given), for which the inhibition was 0.655%.

Turning to `C[C@]12CCC3C(CC[C@H]4C[C@@H](O)CC[C@]34C)C1CC[C@@H]2O` (stereo not given in full), the inhibition was 6.32%.

With `CC1=CC(=Cc2sc3ccccc3[n+]2C)C=C(C)O1`, the inhibition was 69.6% (active).

With `COC1C(O)C(C)OC(OC2CCC3(C=O)C(CCC4C3CCC3(C)C(C5=CC(=O)OC5)CCC43O)C2)C1O` (stereo not given), the inhibition is 74.9% (active).

`C[C@]12CCC3C(CC[C@H]4C[C@@H](O)CC[C@]34C)C1C[C@@H](O)[C@H]2O` (stereo not given in full): the inhibition is 2.08%.

Consider `O=C(O)CCn1cc(C=C2C(=O)NC(=S)NC2=O)c(-c2cccc(Br)c2)n1`, for which the inhibition is 4.06%.

On to `OCC#CC[N+]1(CC#Cc2ccccc2)CCCC1`, for which the inhibition was 2.94%.

As to `C[C@]12CC[C@H](O)C[C@H]1CC[C@@H]1C2CC[C@]2(C)[C@@H](C3=CC(=O)OC3)[C@@H](O)C[C@]12O` (stereo not given in full), the inhibition is 80.6% (active).

With `CC(=O)N(C1=NCCCS1)c1ccccc1F`, the inhibition was 6.66%.

Take `Cc1nn(Cc2ccccc2Cl)c(Cl)c1C(=O)OC(C(=O)NC(N)=O)C(C)C` (stereo not given): the inhibition is -9.08%.

For the molecule `CC1C(=O)OC2CCN3CC=C(COC(=O)C(C)(O)C1(C)O)C23` (stereo not given), the inhibition was -1.22%.

For `Cc1cc2ccccn2c1C(C[N+](=O)[O-])c1c(F)cccc1Cl` (stereo not given), the inhibition is 7.17%.

Consider `CC1CNCCN1c1ccc(Cl)cc1` (stereo not given), for which the inhibition is -17.8%.

For `CC(=O)OC1C2(CC3N4C(=O)C5(CO)SSC4(CC31O)C(=O)N5C)OC(C)C(C)(C)C2=O` (stereo not given), the inhibition was 112% (active).

In the case of `CC12CN3CC(C)(CN(C1)C3c1cccs1)C2` (stereo not given), the inhibition was -13%.

For `CCC(C)(O)C(=O)OC1C(=O)OC2CC3C(C)=CC(=O)C(O)C3(C)C3C4(O)OCC23C1C(C)C4O` (stereo not given), the inhibition was 72.8% (active).

`COC(=O)C1=C(c2ccc3ccccc3c2)C[C@@H]2CC[C@H]1N2C(=O)NCCO`: the inhibition is -9.09%.
